Sampled rows, rich in hits. Any-hit rate of the full collection: about 11%.
ERK AVP inh = inhibitors of vasopressin-stimulated ERK signaling pathway | AID 995 | HEK293-V1b, vasopressin-stimulated pERK AlphaScreen | hit rate 0.99% among 72,000 | Potency, µM (series often up to 57.5 µM), for the others: at the top dose activity, negative = inhibition, usual class: inhibitors; further: nearly all actives have a fitted effect of over 55% in size
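Overnight-seeded V1b-HEK293 cells in 1% FBS got compound, then vasopressin (25 nM final, 5 min, 37C), then lysis buffer. AlphaScreen detection of phospho-ERK; activity normalized to basal and full-stimulation controls.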
HSD17B inhib = HSD17B dehydrogenase inhibition | Q99714 | recombinant HSD17B10, NADH fluorescence kinetic | Potency, µM (highest dose often 57.1 µM), inactives show at the highest dose activity change, negative = inhibition, actives largely listed as inhibitors | hit rate 7.6% among 75,000 | AID 893;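 further: the protocol describes HADH2 (HSD17B10) and not the HSD17B4 of the title; nearly all actives have a fitted effect of over 70% in size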
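20 nM HADH2, pH 9.0 Tris/Tween; cpd preinc 15 min RT; start w/ 1 mM NAD+ + 90 uM b-hydroxybutyryl-CoA; kinetic fluor ex360/em450 q30s x 4 min; delta last-first.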
Luciferase inh = firefly luciferase inhibition. Potency, µM (titrated, usually from 57.1 µM), without a hit: top-dose activity change, negative = inhibition, actives largely listed as inhibitors. hit rate 2.2% among 72,000. P08659. purified firefly luciferase, luminescence, 8 min; further: nearly all actives have a fitted effect of over 40% in size
Target sequence (P08659 whole entry, looked up): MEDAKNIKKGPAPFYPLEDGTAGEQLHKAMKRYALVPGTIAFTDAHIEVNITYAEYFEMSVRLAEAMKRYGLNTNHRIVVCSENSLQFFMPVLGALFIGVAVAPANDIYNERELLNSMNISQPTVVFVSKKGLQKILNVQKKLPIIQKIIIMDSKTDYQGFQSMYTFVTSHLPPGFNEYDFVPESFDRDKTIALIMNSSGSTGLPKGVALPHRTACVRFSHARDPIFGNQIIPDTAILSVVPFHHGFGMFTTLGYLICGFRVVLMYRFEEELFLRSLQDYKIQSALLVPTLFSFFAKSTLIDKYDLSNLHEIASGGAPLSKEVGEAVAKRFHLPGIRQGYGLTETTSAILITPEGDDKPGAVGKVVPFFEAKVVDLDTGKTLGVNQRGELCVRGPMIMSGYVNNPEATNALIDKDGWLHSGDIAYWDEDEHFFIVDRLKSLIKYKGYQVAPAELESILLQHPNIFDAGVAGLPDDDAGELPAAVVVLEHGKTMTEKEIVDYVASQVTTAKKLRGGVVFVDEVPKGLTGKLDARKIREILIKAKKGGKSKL
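qHTS concentration-response profiling: light output of P. pyralis luciferase with luciferin and 10 uM ATP, imidazole buffer pH 7.2. Read by luminescence after 8-min room-temperature incubation.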
HADH2 inhib = HADH2 (human) dehydrogenase inhibition | Potency, µM (highest dose often 57.1 µM), without a hit: at the top dose activity change, negative = inhibition, most hits filed as inhibitors | recombinant HADH2, NADH fluorescence, beta-hydroxybutyryl-CoA | hit rate 3.4% among 73,000 | Q99714; further: nearly all actives have a fitted effect of over 60% in size
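NADH fluorescence (ex 360/em 450 nm) read every 30 s for 4 min; activity taken as last-minus-first time point difference. Enzyme 20 nM, NAD+ 1 mM, beta-hydroxybutyryl-CoA 90 uM, pH 9.0 Tris buffer.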
ALOX15 inhib = inhibitors of human 15-lipoxygenase (ALOX15); Potency, µM (series often up to 57.1 µM), for inactives: at the top dose activity change, negative = inhibition, usual class: inhibitors; hit rate 1.4% among 74,000; purified 15hLO-1, xylenol orange hydroperoxide absorbance; further: nearly all actives have a fitted effect of over 55% in size
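Purified human 15hLO-1 (40 nM) in 25 mM Hepes pH 7.5, 0.01% Triton X-100, preincubated 15 min RT with compound, then 50 uM arachidonic acid for 6 min. Hydroperoxide read by ferrous/xylenol orange, 30 min; 573/405 nm absorbance ratio gave progress.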
PK Bst = modulators of Bacillus stearothermophilus pyruvate kinase; purified pyruvate kinase, luminescence ATP production; ribose 5-phosphate activator present at AC10; Potency, µM; hit rate 1.2% among 51,000; AID 361; in the data active means potency below about 11 µM; inconclusive means mostly about 12 µM to 25 µM;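 the screen sought inhibitors and activators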;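 further: scaled between full activation by ribose 5 phosphate and full inhibition by luteolin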
Numbers without * were called inactive; [ ] = remark or other dose. Unless noted, the call rests on the fitted dose curve; in most records, active means well fitted curve in the direction sought with a large enough effect; inconclusive means small, poorly fitted or top-dose-only effect, or another doubt; inactive means no such curve, though single readings can be large; an effect the other way counts as inactive or inconclusive. Unless noted, on the % scale 0 is the no-effect control and ±100 the full control effect; potency means the concentration at half of the fitted maximal effect.

For CC(=O)NC(c1ccco1)c1ccc2cccnc2c1O (stereo not given) the results were ERK AVP inh 16µM*, HSD17B inhib 0%, Luciferase inh 1%, HADH2 inhib -23% and ALOX15 inhib 3%.
`O=C(c1cc(-c2ccco2)on1)N1CCN(c2ccccc2)CC1` gave ERK AVP inh -9%, HSD17B inhib -6%, Luciferase inh 0%, HADH2 inhib -10% and ALOX15 inhib -6%.
Screening Cc1noc(C)c1COC(=O)CCc1ccc(S(=O)(=O)N2CCCCC2)cc1 returned ERK AVP inh 4%, HSD17B inhib -10%, Luciferase inh -1%, HADH2 inhib 3%, ALOX15 inhib 8% and PK Bst >57.
For CCOC(=O)N1CCN(S(=O)(=O)c2ccc(C(=O)Nc3nc4ccc(F)cc4s3)cc2)CC1 the results were ERK AVP inh -3%, HSD17B inhib inconclusive, Luciferase inh 0%, HADH2 inhib inactive, ALOX15 inhib -1% and PK Bst >57.
For CC(=O)OC[C@H]1O[C@@H](CCO/N=C2/[C@H]3O[C@@H]3[C@@H](O)[C@H]3[C@H]2CCn2c(=O)n(-c4ccccc4)c(=O)n23)C=C[C@@H]1OC(C)=O the results were ERK AVP inh -9%[11.5 µM], HSD17B inhib -4%[11.4 µM], Luciferase inh 0%[11.4 µM], HADH2 inhib inconclusive and ALOX15 inhib 5%[11.4 µM].
CC(C)C1N=C2c3ccccc3N=C(SCC(=O)NCCc3ccc(S(N)(=O)=O)cc3)N2C1=O (stereo not given) was read as ERK AVP inh 14%, HSD17B inhib 32µM*, Luciferase inh 0%, HADH2 inhib 25µM*, ALOX15 inhib 9% and PK Bst >57.
For COC(=O)c1[nH]c2ccc(C)cc2c1NC(=O)C1=COCCO1 the results were ERK AVP inh inconclusive, HSD17B inhib -23%, Luciferase inh -13%, HADH2 inhib inconclusive, ALOX15 inhib -12% and PK Bst >57.
Screening COc1ccc2c(c1)S/C(=C\C(=O)c1ccncc1)N2C returned ERK AVP inh -18%, HSD17B inhib -20%, Luciferase inh 5µM*, HADH2 inhib 3.2µM* and ALOX15 inhib inconclusive.
Screening O=C(Nc1ccccc1)N(CCCN1CCOCC1)Cc1ccccc1F returned ERK AVP inh 1%, HSD17B inhib 2%, Luciferase inh 1%, HADH2 inhib 9%, ALOX15 inhib 7% and PK Bst >57.
Screening Cn1c(-c2ccc(F)cc2)cnc1SCC(=O)Nc1ccccc1N1CCOCC1 returned ERK AVP inh 32µM*, HSD17B inhib -9%, Luciferase inh -3%, HADH2 inhib 2%, ALOX15 inhib -16% and PK Bst >57.
`O=C(O)c1ccc(OCc2ccccc2)c(Cl)c1` gave ERK AVP inh -5%[11.5 µM], HSD17B inhib 7%[11.4 µM], Luciferase inh 2%[11.4 µM], HADH2 inhib 10%[11.4 µM] and ALOX15 inhib 7%[11.4 µM].
Screening COC(=O)CNC(=O)COC(=O)c1cc(Cl)cc(Cl)c1N returned ERK AVP inh 8%, HSD17B inhib 25µM*, Luciferase inh -1%, HADH2 inhib 32µM*, ALOX15 inhib -10% and PK Bst inconclusive.
COc1ccc(Cl)cc1NC(=O)Cn1cccc1 was read as ERK AVP inh -23%, HSD17B inhib -11%, Luciferase inh 1%, HADH2 inhib 0%, ALOX15 inhib -2% and PK Bst >57.
`O=S(=O)(c1ccc(F)c2ccccc12)N1CCCCC1` gave ERK AVP inh 25%, HSD17B inhib -6%, Luciferase inh 1%, HADH2 inhib 1%, ALOX15 inhib 3% and PK Bst 2.9*.
Cc1cc2c(C)cc(=O)oc2c2c1NCCC2 was read as ERK AVP inh -17%, HSD17B inhib 25µM*, Luciferase inh 5%, HADH2 inhib 3.2µM*, ALOX15 inhib -15% and PK Bst >11.
Cc1cc(NC(=O)CSc2cn(CCNC(=O)c3ccc(Cl)cc3)c3ccccc23)no1 was read as HSD17B inhib 18%, Luciferase inh -2%, HADH2 inhib -9% and ALOX15 inhib -11%.
Screening O=c1c(-c2ccc(F)c(F)c2)nc2cncnc2n1Cc1ccc(F)cc1 returned ERK AVP inh inconclusive, HSD17B inhib -17%, Luciferase inh 1%[11.4 µM], HADH2 inhib -5% and ALOX15 inhib -11%.
COc1cc2c(cc1OC)-c1cc3nc4ccccc4nc3n1C(C)(C)C2 was read as ERK AVP inh 31%, HSD17B inhib -2%, Luciferase inh 0%, HADH2 inhib 16% and ALOX15 inhib 13µM*.
Screening Cn1cc(-c2nc3cnc(Oc4ccccc4)nc3n(C3CC3)c2=O)c2ccccc21 returned ERK AVP inh 6%, HSD17B inhib 4%, Luciferase inh 0%[11.4 µM], HADH2 inhib 0% and ALOX15 inhib 6%.
`COc1ccc(OC)c(-c2oc3ccccc3c(=O)c2O)c1` gave ERK AVP inh -20%, HSD17B inhib -11%, Luciferase inh 0%, HADH2 inhib 2%, ALOX15 inhib inconclusive and PK Bst >57.
`O=C(Nc1ccc2c(c1)OCO2)c1ccc(CN2CCOCC2)cc1` gave ERK AVP inh inconclusive, HSD17B inhib -3%, Luciferase inh inconclusive, HADH2 inhib -1% and ALOX15 inhib -29%.
O=c1/c(=C/c2ccccn2)sc2nc3ccccc3n12 was read as ERK AVP inh -17%, HSD17B inhib -2%, Luciferase inh 0.25µM*, HADH2 inhib -1%[11.4 µM] and ALOX15 inhib 1%[11.4 µM].
`CCCn1c(-c2ccc(F)cc2)nc2c(NC3CCN(Cc4ccccc4)CC3)nc(C)nc21` gave ERK AVP inh 2%, HSD17B inhib 32µM*, HADH2 inhib inconclusive and ALOX15 inhib 20µM*.
`NC(Cc1ccc(O)c(O)c1)C(=O)O` (stereo not given) gave ERK AVP inh -27%, HSD17B inhib 13µM* and ALOX15 inhib 4µM*.
Screening Oc1c(C=Nc2cccnc2)sc2ccccc12 returned Luciferase inh 13µM* and PK Bst 11*.
Screening COc1cc(CCC(=O)N2CCN(c3ccc(N4CCOCC4)nn3)CC2)cc(OC)c1OC returned ERK AVP inh -6%, HSD17B inhib 25µM*, Luciferase inh 0%, HADH2 inhib inconclusive and ALOX15 inhib 5%.
Screening COCCOC(=O)c1[nH]c2c(c1C)C(=O)CC(c1ccco1)C2 (stereo not given) returned ERK AVP inh inconclusive, HSD17B inhib 25µM*, Luciferase inh 1%, HADH2 inhib -19% and ALOX15 inhib inconclusive.
COc1ccc(O[C@H]2C=C[C@@H](c3ccccc3)O[C@@H]2CON=C(C)C)cc1 was read as ERK AVP inh 20%[11.5 µM], HSD17B inhib -4%[11.4 µM], Luciferase inh 0%[11.4 µM], HADH2 inhib -6%[11.4 µM] and ALOX15 inhib 2%[11.4 µM].
`O=C(c1ccccc1C(=O)N1CCN(c2ccc(F)cc2)CC1)N1CCN(c2ccc(F)cc2)CC1` gave ERK AVP inh 40µM*, HSD17B inhib -18%, Luciferase inh 0%, HADH2 inhib -2%, ALOX15 inhib -10% and PK Bst >57.
CN(C)c1ncc2nc(-c3ccc(F)cc3)c(=O)n(-c3ccccc3)c2n1 was read as ERK AVP inh 17%, HSD17B inhib 4µM*, Luciferase inh 2%[11.4 µM], HADH2 inhib 10% and ALOX15 inhib 3%.
For NCCOc1ccccc1-c1ccccc1 the results were ERK AVP inh inconclusive, HSD17B inhib 0%, Luciferase inh 1%, HADH2 inhib 9%, ALOX15 inhib 25% and PK Bst >57.

Screens from PubChem.
